Test results: PubChem BioAssay AID729 (The Scripps Research Institute Molecular Screening Center, 2007)
About 450 (0.46%) of roughly 97,000 compounds were called active. This is one part of a sample in which actives are shown more often than they occur. Rule as the data show it: active = activation above about 16%; inactive = the rest.

The molecules below were run against Sphingosine 1-phosphate receptor 2 (Homo sapiens) (UniProt O95136) (assay: S1P2 receptor agonists, primary screen, cell-based (AID 729;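 also: 0% = vehicle low control and 100% = maximal reference agonist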)). Conditions: S1P2-expressing cell line, agonist reporter read-out; at 4.5 µM; active compounds read high.
Chain of Sphingosine 1-phosphate receptor 2 (Homo sapiens) (O95136 whole entry, looked up): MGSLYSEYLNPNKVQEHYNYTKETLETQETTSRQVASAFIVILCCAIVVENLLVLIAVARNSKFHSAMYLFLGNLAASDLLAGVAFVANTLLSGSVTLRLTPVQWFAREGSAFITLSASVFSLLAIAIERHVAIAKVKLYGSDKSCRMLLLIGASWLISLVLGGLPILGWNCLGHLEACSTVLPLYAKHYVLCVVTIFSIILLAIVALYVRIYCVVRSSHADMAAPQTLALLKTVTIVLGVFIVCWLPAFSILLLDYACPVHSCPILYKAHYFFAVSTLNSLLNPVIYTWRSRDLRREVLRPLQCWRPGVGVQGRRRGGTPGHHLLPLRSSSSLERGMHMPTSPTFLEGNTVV

| Structure (SMILES) | activation |
| --- | --- |
| CCOC(=O)c1c(N)n(CCN2CCOCC2)c2nc3ccccc3nc12 | -0.82% (inactive) |
| CCOC(=O)c1c(N)n(Cc2ccccc2)c2nc3ccccc3nc12 | 1.34% (inactive) |
| OC(Cn1c2ccccc2c2ccccc21)C[n+]1ccccc1 (stereo not given) | -10.8% (inactive) |
| COc1cc(Cn2c(N)c(C(=O)NCc3ccco3)c3nc4ccccc4nc32)cc(OC)c1OC | 28.7% (active) |
| O=c1c2ccccc2nc(-c2ccc(Cl)cc2Cl)n1-c1ccncc1 | -3.53% (inactive) |
